From PubChem BioAssay come the findings set out here.

Experiment [1] deals with Wnt5a (protein binding on small-molecule microarray). In words: small molecules binding Wnt5a protein – biophysical, small-molecule microarray, 635/667 nm fluorescence, primary screen (AID 1142).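 Also: fluorescence read at 667 nm with signal to noise per printed feature.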 The following applies: 635 nm fluorescence, higher = more signal.
Experiment [2] can be described thus: ATP-based viability of Huh7 replicon cells – cell-based, CellTiter-Glo luminescence, basal, 48 h, cytotoxicity control for HCV replication inhibitor project, primary screen (AID 1143).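 Also: Huh7 hepatoma cells carrying a hepatitis C replication reporter with no stimulus; test concentration not given here.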 The following applies: higher = more signal, called active from +8 up or from −8 down. Background: A replicon is a self-replicating genome or part of one, used to study replication in cells.

A short description of experiment [3]: Pseudomonas biofilm growth suppression – PAO1 strain, BacTiter-Glo luminescence, LB-PBS, primary screen (AID 1144). The following applies: P. aeruginosa PAO1 biofilm, 12 h, higher = more signal.
Experiment [4] is described as follows: basal CRE-LacZ reporter activity in PC12 – cell-based, unstimulated, primary screen (AID 1145). The settings on record: no forskolin, luminescence, 4.5 h, higher = more signal, called active from +8 up or from −8 down.
Experiment [5] in a line: forskolin-driven CRE-LacZ activity in PC12 – cell-based, CRE-LacZ reporter, forskolin-stimulated, primary screen (AID 1146).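 Also: PC12 cells with 6xCRE LacZ reporter stimulated by forskolin 10 µM; beta-galactosidase reporter signal reflecting CREB driven transcription.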 The settings on record: luminescence, 4.5 h, higher = more signal, called active from +8 up or from −8 down.
Experiment [6] concerns the target Streptavidin (Streptomyces avidinii) (UniProt P22629). In words: compounds binding control protein streptavidin – biophysical, small-molecule microarray, 635/667 nm fluorescence, artefact control for SMM compound annotation, primary screen (AID 1147).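 Also: signal reflects streptavidin binding to arrayed compounds as a control protein.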 The following applies: higher = more signal.
The nature of experiment [7]: probe aInhba binding on compound microarray – biochemical, small-molecule microarray, 635/667 nm fluorescence, primary screen (AID 1148).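 Also: score merges 667nm spot fluorescence with signal-to-noise for antibody binding to printed compounds.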 The following applies: higher = more signal.
Experiment [8] deals with Torsin-1A (Homo sapiens) (UniProt O14656). In words: TOR1A wild-type binding on microarray – cell lysate, small-molecule microarray, lysate, 635/667 nm, primary screen (AID 1149). The settings on record: COS7 hTOR1A-WT lysate, 635 nm fluorescence, higher = more signal.
Sequence of Torsin-1A (Homo sapiens) (O14656 whole entry, looked up): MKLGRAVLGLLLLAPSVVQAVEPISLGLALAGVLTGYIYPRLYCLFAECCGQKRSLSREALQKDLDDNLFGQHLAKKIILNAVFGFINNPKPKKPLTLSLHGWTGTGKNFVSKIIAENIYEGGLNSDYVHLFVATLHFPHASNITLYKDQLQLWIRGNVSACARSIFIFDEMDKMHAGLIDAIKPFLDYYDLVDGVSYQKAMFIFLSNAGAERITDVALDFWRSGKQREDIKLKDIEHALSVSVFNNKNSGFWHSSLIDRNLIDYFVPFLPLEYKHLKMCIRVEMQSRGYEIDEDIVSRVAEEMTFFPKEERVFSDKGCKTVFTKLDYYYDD
For experiment [9] the target is unchanged. In words: torsin A mutant lysate binding on microarrays – cell lysate, small-molecule microarray, COS7 lysate, 635/667 nm fluorescence, primary screen (AID 1150).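 Also: score pools 667 nm emission and signal to noise measuring lysate protein binding.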 The settings on record: COS7 hTOR1A mutant lysate, 635 nm fluorescence, higher = more signal.
For experiment [10], the system named is Sonic hedgehog protein (Shh). In words: Sonic hedgehog microarray binding compounds – biochemical, small-molecule microarray, 635/667 nm fluorescence, primary screen (AID 1151).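 Also: Shh protein binding to compounds spotted on small-molecule microarray slides; score combines spot fluorescence intensity with signal-to-noise across triplicate slides.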 The settings on record: 635 nm fluorescence, higher = more signal.
Experiment [11] is described as follows: optical density shifts of acrAB sulA E. coli – strain DRC41, OD650, 48 h, E. coli filamentation inducer project, primary screen (AID 1152).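 Also: E. coli MC1000 strain DRC41 lacking acrAB efflux pump and sulA.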 The settings on record: higher = more signal, called active from +8 up or from −8 down.
Experiment [12] can be described thus: probe aLefty1 binding on compound microarray – biochemical, small-molecule microarray, 635/667 nm fluorescence, primary screen (AID 1153).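 Also: score merges spot fluorescence with signal-to-noise ratio from the scanned slide images.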 The settings on record: higher = more signal.
Experiment [13] in a line: plasmodial surface anion channel blockers, osmotic lysis – cell-based, P. falciparum Indochina, OD700, 1 h, primary screen (AID 1154). The following applies: P. falciparum Indochina infected RBC osmotic lysis, higher = more signal, called active from +8 up or from −8 down.
Experiment [14] in a line: plasmodial surface anion channel blockers, osmotic lysis – cell-based, P. falciparum Indochina, OD700, 2 h, primary screen (AID 1155).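 Also: lysis reports solute entry through the parasite surface anion channel PSAC.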 The settings on record: P. falciparum Indochina infected erythrocytes, higher = more signal, called active from +8 up or from −8 down.
A short description of experiment [15]: changes in parasitized red cell lysis, either direction – P. falciparum Indochina, OD700, 3 h, PSAC antagonist project, primary screen (AID 1156). The following applies: P. falciparum-infected erythrocytes, osmotic lysis, higher = more signal, called active from +8 up or from −8 down.
Experiment [16] can be described thus: plasmodial surface anion channel blockers, osmotic lysis – cell-based, P. falciparum Indochina, OD700, 18 h, primary screen (AID 1157). The settings on record: P. falciparum Indochina infected erythrocytes, osmotic lysis OD700, 18 h; higher = more signal, called active from +8 up or from −8 down.
Experiment [17] can be described thus: S6 kinase pathway phospho-S6 level changes – cell-based, A549, cytoblot, luminescence, serum-stimulated, primary screen (AID 1158).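 Also: serum-stimulated A549 lung adenocarcinoma cells; signal is phosphorylated S6 detected by cytoblot immunostaining with HRP secondary.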 The following applies: 5 h, higher = more signal.
For experiment [18], the target named is NADPH oxidase 2 (Homo sapiens) (UniProt P04839). In words: compounds shifting NOX2 Amplex Red fluorescence – cell-based, HEK293-NOX2, PMA-stimulated, NOX inhibitor project, primary screen (AID 1159). Also: test concentration not given here. The following applies: 45 min, higher = more signal, called active from +8 up or from −8 down.
Sequence of NADPH oxidase 2 (Homo sapiens) (P04839 whole entry, looked up): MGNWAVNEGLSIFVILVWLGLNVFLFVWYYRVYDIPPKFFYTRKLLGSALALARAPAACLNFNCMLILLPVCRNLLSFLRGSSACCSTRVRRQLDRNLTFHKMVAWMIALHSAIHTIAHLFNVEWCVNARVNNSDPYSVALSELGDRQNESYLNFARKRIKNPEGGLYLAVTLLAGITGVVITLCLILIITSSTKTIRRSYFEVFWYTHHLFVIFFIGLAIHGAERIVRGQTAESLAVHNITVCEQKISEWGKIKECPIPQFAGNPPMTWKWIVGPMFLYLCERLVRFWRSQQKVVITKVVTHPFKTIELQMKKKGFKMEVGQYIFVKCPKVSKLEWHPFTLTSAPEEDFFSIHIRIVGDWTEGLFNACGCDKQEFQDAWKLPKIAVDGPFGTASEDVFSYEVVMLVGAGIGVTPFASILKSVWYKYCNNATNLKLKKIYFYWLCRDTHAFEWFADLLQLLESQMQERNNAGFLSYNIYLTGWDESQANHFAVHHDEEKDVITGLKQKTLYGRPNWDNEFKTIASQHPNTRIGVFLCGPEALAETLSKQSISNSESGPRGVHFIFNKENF
The target in experiment [19] is NADPH oxidase 4 (Homo sapiens) (UniProt Q9NPH5). In words: compounds shifting NOX4 Amplex Red fluorescence – cell-based, HEK293-NOX4, tetracycline-induced, NOX inhibitor project, primary screen (AID 1160). The settings on record: HEK293-NOX4, Amplex Red H2O2 fluorescence, 45 min; higher = more signal, called active from +8 up or from −8 down.
Sequence of NADPH oxidase 4 (Homo sapiens) (Q9NPH5 whole entry, looked up): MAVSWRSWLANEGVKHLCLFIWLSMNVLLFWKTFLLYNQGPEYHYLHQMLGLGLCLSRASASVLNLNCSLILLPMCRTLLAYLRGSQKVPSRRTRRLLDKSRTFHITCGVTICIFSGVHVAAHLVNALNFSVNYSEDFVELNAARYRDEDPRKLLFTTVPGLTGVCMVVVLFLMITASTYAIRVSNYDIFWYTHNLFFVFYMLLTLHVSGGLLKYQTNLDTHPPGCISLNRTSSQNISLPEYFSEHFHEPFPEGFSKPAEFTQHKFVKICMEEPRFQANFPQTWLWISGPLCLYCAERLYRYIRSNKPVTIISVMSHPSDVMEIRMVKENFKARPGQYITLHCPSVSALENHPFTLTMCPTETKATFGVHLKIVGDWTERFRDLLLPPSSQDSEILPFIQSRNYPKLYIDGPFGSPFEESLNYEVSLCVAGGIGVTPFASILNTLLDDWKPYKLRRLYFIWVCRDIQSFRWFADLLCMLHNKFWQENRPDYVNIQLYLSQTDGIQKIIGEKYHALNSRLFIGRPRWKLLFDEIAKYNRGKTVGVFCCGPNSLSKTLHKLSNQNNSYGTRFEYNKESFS
The target of experiment [20] is NADPH oxidase 5 (Homo sapiens) (UniProt Q96PH1). In words: compounds shifting NOX5 Amplex Red fluorescence – cell-based, HEK293-NOX5, NOX inhibitor project, primary screen (AID 1161). The following applies: HEK293-NOX5, ionomycin, 45 min, higher = more signal.
Sequence of NADPH oxidase 5 (Homo sapiens) (Q96PH1 whole entry, looked up): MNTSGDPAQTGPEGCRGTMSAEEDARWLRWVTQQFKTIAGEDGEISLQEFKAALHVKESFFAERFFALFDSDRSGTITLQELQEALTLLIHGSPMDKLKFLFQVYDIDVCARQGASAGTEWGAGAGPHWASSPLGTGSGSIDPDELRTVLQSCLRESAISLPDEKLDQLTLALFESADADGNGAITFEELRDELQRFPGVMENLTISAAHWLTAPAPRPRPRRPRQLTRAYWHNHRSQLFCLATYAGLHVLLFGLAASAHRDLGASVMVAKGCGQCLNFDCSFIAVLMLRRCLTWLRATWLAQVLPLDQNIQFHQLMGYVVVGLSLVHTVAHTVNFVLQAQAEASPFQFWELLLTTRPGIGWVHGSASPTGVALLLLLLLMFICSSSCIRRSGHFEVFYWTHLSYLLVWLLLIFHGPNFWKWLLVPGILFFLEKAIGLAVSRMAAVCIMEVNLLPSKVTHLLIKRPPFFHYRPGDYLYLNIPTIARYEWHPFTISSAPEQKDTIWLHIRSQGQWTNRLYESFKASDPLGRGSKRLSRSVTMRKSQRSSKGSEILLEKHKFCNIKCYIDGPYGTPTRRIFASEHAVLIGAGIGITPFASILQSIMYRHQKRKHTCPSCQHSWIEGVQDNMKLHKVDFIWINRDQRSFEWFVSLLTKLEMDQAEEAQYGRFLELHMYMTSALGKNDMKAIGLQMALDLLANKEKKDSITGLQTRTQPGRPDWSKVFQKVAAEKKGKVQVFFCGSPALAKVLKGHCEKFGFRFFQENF

The source made the active and inactive calls. Unless noted, no rule for the calls is given here.

Sequence of Streptavidin (Streptomyces avidinii) (P22629 whole entry, looked up): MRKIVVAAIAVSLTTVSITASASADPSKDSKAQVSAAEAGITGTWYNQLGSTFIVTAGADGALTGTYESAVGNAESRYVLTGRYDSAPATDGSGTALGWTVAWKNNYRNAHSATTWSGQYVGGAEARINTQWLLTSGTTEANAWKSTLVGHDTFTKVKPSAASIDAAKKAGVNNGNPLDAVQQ

In the case of `CCOC(=O)C[C@H]1[C@H](OC(=O)Cc2ccc3c(c2)OCO3)[C@@H](NC(=O)c2ccccc2)c2cc(OCCCO)ccc2N1C(=O)c1ccc2ccccc2n1`, the composite z-score in [1] was -0.112; in experiment [6], 0.965; in [7], -0.0418; in the experiment with Torsin-1A (Homo sapiens) [8] it was 0.0426; with Torsin-1A (Homo sapiens) [9] it was 1.19; in experiment [10], 0.844. Also, the composite z-score in [12] amounted to 0.031. Further, the z-score in [2] is -0.629 (inactive); in [3] it was 0.581 (inactive); in experiment [4], 11 (active); in [5] it was -0.981 (inactive); in experiment [11], 2.15 (inactive); in experiment [13] it was 6.69 (inactive). Besides, the z-score in experiment [14] was -0.0918 (inactive); in [15], -1.04 (inactive); in [16], -1.23 (inactive); in experiment [17] it was 0.873; in experiment [18], -0.357 (inactive); in experiment [19], 1.16 (inactive). In [20], the z-score was 0.27.

Consider `Cc1ccccc1C(O)C1C=CC2C(=O)N(Cc3ccccc3)C(=O)C2N1n1cnnc1` (stereo not given), for which the composite z-score in experiment [1] is 0.166; in experiment [6], 0.0691; in experiment [7], -0.0986; with Torsin-1A (Homo sapiens) [8], 0.374; with Torsin-1A (Homo sapiens) [9] it was 0.755; in [10], 0.59. This compound showed a composite z-score in experiment [12] of 0.0722. Also, the z-score in [2] is -0.293 (inactive); in [3], -1.45 (inactive); in experiment [4] it was -0.667 (inactive); in experiment [5], 0.688 (inactive); in [11], -0.534 (inactive); in [13] it was 1.4 (inactive). The z-score in experiment [14] was 1.2 (inactive); in experiment [15] it was 0.341 (inactive); in [16], 0.927 (inactive); in experiment [17], -0.29; in [18], -0.4 (inactive); in experiment [19] it was 0.1 (inactive). In addition, in experiment [20], the z-score worked out at 0.067.

Take `CN(C)C(=O)[C@@]1(Cc2ccccc2N=[N+]=[N-])N=C(c2ccc(OCCCO)cc2)O[C@H]1c1ccccc1N=[N+]=[N-]`: the composite z-score in experiment [1] is 0.451; in experiment [6], 0.54; in experiment [7] it was 0.0028; with Torsin-1A (Homo sapiens) [8], 0.761; with Torsin-1A (Homo sapiens) [9], 0.776; in experiment [10], -0.536. Besides, the composite z-score in experiment [12] is -0.213. The z-score was -3.76 (inactive) in experiment [2]; 1.19 (inactive) in experiment [3]; 1.19 (inactive) in [4]; -1.97 (inactive) in [5]; 0.0086 (inactive) in experiment [11]; 31.3 (active) in [13]. Further, the z-score is 29.7 (active) in experiment [14]; 2.54 (inactive) in experiment [15]; 3.39 (inactive) in [16]; 0.246 in experiment [17]; -1.34 (inactive) in experiment [18]; -0.493 (inactive) in experiment [19]. The z-score in experiment [20] is -2.

In the case of `O=C(O)[C@]1(CCS(=O)(=O)c2ccccc2)N=C(c2ccc(OCCCO)cc2)O[C@@H]1c1ccccc1`, the composite z-score in experiment [1] is 0.235; in experiment [6], -0.0087; in [7] it was 0.297; with Torsin-1A (Homo sapiens) [8], -0.0493; in the experiment with Torsin-1A (Homo sapiens) [9], -0.301; in [10] it was -0.439. For the same compound, in experiment [12], the composite z-score was determined as 0.528. For the same compound, the z-score is 0.495 (inactive) in experiment [2]; 0.869 (inactive) in experiment [3]; 0.19 (inactive) in experiment [4]; -0.534 (inactive) in experiment [5]; 0.139 (inactive) in [11]; 11.3 (active) in experiment [13]. Besides, the z-score was 1.11 (inactive) in experiment [14]; 0.327 (inactive) in experiment [15]; -0.169 (inactive) in experiment [16]; -0.515 in [17]; -0.298 (inactive) in [18]; 0.578 (inactive) in experiment [19]. Further, the z-score in [20] worked out at 1.1.
